Assay results published in PubChem BioAssay.
Active and inactive are the calls of the source. Unless noted, the rule behind the calls is not given here.

How the values were obtained:
[1] = resazurin metabolic signal in HepG2 cells – cell-based, resazurin fluorescence, 24 h, PK04 Diversity Set, profiling panel (AID 1172); conditions: HepG2 viability, higher = more signal
[2] = budding yeast growth changes without added modifier – OD600, strain BY4716, 24 h, basal condition, primary screen (AID 1173); conditions: S. cerevisiae BY4716 growth, OD600, 24 h; higher = more signal, called active from +8 up or from −8 down
[3] = viability profiling in MM1S myeloma cells – cell-based, resazurin fluorescence, basal, 24 h, PK04 Diversity Set, profiling panel (AID 1174); conditions: higher = more signal, called active from +8 up or from −8 down;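 note: MM1S multiple myeloma cell line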
[4] = target: Dihydroorotate dehydrogenase (quinone), mitochondrial (Plasmodium falciparum (isolate 3D7)) (UniProt Q08210); test: inhibition of P. falciparum DHODH – biochemical, C-terminal His tag, absorbance 600 nm, primary screen (AID 1175); conditions: PfDHODH enzyme, DCIP absorbance 600 nm; higher = more signal, called active from +8 up or from −8 down;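 note: recombinant parasite enzyme with a five histidine tag at its C terminus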
[5] = inhibition of PAO1 biofilm formation – strain PAO1, LB-PBS medium, absorbance 600 nm, primary screen (AID 1176); conditions: P. aeruginosa PAO1 growth/biofilm, A600, 12 h; higher = more signal
[6] = growth modulation of vineyard yeast isolate – strain RM11-1a, OD600, basal, 24 h, primary screen (AID 1177);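 note: cultures grown under basal conditions with no added stressor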; conditions: S. cerevisiae RM11-1a growth, OD600, 24 h; higher = more signal, called active from +8 up or from −8 down
[7] = growth of efflux-deficient E. coli DRC39 – strain DRC39, OD650, 24 h, E. coli filamentation inducers, primary screen (AID 1178);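 note: growth measured as culture turbidity by optical density at 650 nm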; conditions: E. coli DRC39 acrAB, higher = more signal, called active from +8 up or from −8 down
[8] = growth of efflux-deficient E. coli DRC39 – strain DRC39, OD650, 48 h, E. coli filamentation inducers, primary screen (AID 1179);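 note: screen aims at cell division blockers that make cells filament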; conditions: E. coli DRC39 delta-acrAB growth, higher = more signal, called active from +8 up or from −8 down
[9] = viability profiling in RPMI8226 myeloma cells – cell-based, resazurin fluorescence, basal, 24 h, PK04 Diversity Set, profiling panel (AID 1180); conditions: higher = more signal;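 note: RPMI8826 multiple myeloma cell line at 5000 cells per well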
[10] = target: E3 ubiquitin-protein ligase XIAP (Homo sapiens) (UniProt P98170); test: small molecules binding XIAP protein – biophysical, small-molecule microarray, fluorescence 635 nm, primary screen (AID 1181); conditions: higher = more signal;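 note: score merges 667 nm emission and signal to noise over triplicate slides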
[11] = test system: XIP peptide (Xip251-270) binding; test: XIP fragment 251-270 binding compounds – biochemical, small-molecule microarray, fluorescence 635/667 nm, 0.1 µg/mL protein, primary screen (AID 1182); conditions: fluorescent protein binding, 635 nm, higher = more signal, called active from +8 up or from −8 down
XIP peptide (Xip251-270) = test: compounds binding XIP fragment 251-270 – biochemical, small-molecule microarray, fluorescence 635/667 nm, 0.5 µg/mL protein, primary screen (AID 1183); conditions: fluorescence 635 nm, higher = more signal
[12] = blood-stage malaria parasite viability loss – strain 3D7, DAPI fluorescence, 100 nL, primary screen (AID 1184);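 note: parasites grown inside human red blood cells in medium with human serum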; conditions: P. falciparum 3D7 growth, 3 d, higher = more signal
[13] = target: Homeobox protein Hox-A13 (Mus musculus) (UniProt Q62424); test: disruptors of Hoxa13 oligonucleotide interaction – biochemical, fluorescence polarization, labeled oligonucleotide, primary screen (AID 1185); conditions: Hoxa13:DNA binding, 15 min, higher = more signal, called active from +8 up or from −8 down
[14] = blockers of DNA damage checkpoint Chk1 activation – imaging, HeLa, hydroxyurea, phospho-Chk1 antibody, percent positive cells, primary screen (AID 1186); conditions: hydroxyurea-induced phospho-Chk1 immunofluorescence imaging, higher = more signal
[15] = blockers of DNA damage checkpoint Chk1 activation – imaging, HeLa, hydroxyurea, phospho-Chk1 nuclear intensity, primary screen (AID 1187); conditions: hydroxyurea-induced phospho-Chk1 immunofluorescence imaging, higher = more signal

Sequence of Dihydroorotate dehydrogenase (quinone), mitochondrial (Plasmodium falciparum (isolate 3D7)) (Q08210 whole entry, looked up): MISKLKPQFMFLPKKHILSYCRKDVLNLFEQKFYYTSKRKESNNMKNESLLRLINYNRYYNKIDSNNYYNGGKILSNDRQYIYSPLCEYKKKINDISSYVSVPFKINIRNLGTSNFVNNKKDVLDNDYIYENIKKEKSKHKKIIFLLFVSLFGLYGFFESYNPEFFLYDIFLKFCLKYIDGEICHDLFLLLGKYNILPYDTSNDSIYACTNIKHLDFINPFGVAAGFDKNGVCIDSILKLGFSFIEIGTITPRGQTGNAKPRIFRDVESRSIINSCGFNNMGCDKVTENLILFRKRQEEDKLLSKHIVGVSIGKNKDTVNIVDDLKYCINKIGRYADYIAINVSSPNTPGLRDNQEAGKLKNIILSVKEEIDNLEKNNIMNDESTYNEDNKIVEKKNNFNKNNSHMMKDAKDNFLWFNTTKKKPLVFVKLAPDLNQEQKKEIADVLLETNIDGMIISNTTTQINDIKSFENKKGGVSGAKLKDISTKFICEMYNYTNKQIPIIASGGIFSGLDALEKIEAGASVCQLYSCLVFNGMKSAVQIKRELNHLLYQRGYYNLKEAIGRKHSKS
Sequence of E3 ubiquitin-protein ligase XIAP (Homo sapiens) (P98170 whole entry, looked up, the tested form may be a part): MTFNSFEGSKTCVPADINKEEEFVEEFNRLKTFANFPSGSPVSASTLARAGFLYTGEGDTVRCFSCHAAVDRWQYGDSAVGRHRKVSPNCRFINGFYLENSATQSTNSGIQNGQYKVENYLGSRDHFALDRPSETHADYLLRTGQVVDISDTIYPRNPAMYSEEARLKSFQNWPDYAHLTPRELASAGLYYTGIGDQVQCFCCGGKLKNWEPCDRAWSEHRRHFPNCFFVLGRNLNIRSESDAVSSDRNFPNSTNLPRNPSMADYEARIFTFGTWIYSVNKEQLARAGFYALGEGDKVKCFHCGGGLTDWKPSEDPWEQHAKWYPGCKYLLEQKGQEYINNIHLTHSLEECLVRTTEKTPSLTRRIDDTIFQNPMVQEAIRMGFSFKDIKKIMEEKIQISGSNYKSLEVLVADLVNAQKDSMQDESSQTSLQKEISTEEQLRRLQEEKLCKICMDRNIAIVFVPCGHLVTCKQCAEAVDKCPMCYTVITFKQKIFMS
Sequence of Homeobox protein Hox-A13 (Mus musculus) (Q62424 whole entry, looked up): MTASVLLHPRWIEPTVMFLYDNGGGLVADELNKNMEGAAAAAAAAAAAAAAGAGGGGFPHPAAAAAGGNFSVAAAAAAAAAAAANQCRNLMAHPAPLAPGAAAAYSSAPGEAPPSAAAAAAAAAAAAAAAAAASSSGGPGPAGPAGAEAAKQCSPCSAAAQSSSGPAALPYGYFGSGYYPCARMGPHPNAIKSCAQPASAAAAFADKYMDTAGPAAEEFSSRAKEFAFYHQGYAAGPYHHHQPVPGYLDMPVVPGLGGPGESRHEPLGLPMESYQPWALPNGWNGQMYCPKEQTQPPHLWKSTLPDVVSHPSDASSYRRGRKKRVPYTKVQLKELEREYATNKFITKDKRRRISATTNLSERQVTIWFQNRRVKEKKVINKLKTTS

Row | Structure (SMILES) | z-score [1] | z-score [2] | z-score [3] | composite z-score [4] | z-score [5] | z-score [6] | z-score [7] | z-score [8] | z-score [9] | composite z-score [10] | composite z-score [11] | composite z-score (XIP peptide (Xip251-270)) | z-score [12] | z-score [13] | z-score [14] | z-score [15]
1 | Cc1c(NC(=O)/C(C#N)=C/C=C/c2ccccc2[N+](=O)[O-])c(=O)n(-c2ccccc2)n1C | -1.25 | -0.0708 (inactive) | -0.729 (inactive) | 0.512 (inactive) | -0.6 (inactive) | -0.061 (inactive) | 1.06 (inactive) | -0.241 (inactive) | -1.73 | -0.0172 | 4.09 (inactive) | 0.552 | -0.758 | -3.54 (inactive) | 0.432 (inactive) | 0.721 (inactive)
2 | CN(C)CCCNC(=O)[C@@H]1c2ccccc2C(=O)N(Cc2ccc(OC(F)(F)F)cc2)[C@H]1c1ccc(CO)cc1 | -0.39 | 0.0639 (inactive) | 0.983 (inactive) | 0.853 (inactive) | 0.407 (inactive) | 1 (inactive) | 0.897 (inactive) | -0.193 (inactive) | 0.818 | -0.117 | 0.323 (inactive) | 0.721 | -1.9 | -3.41 (inactive) | -0.234 (inactive) | -0.296 (inactive)
3 | NC(=O)NCC#Cc1ccc2c(c1)[C@]1(C(=O)N2)[C@H](c2ccc(O)cc2)N2[C@H](c3ccccc3)[C@H](c3ccccc3)OC(=O)[C@H]2[C@@H]1C(=O)Nc1nc2ccccc2s1 | 0.971 | 3.54 (inactive) | 0.972 (inactive) | -0.579 (inactive) | 4.48 (inactive) | 5.85 (inactive) | 1.04 (inactive) | 1.19 (inactive) | 0.388 | 0.591 | 0.541 (inactive) | 0.453 | 0.364 | 0.608 (inactive) | -0.275 (inactive) | 0.0338 (inactive)
4 | C=CCOC(=O)[C@@H]1[C@H]2C(=O)O[C@H](c3ccccc3)[C@H](c3ccccc3)N2[C@H](c2ccc(OCCOC(=O)[C@H]3C[C@H]4C(=O)N[C@@H](CCCCN(C)C)C(=O)N4[C@H]3c3cccc(OCCO)c3)cc2)[C@@]12C(=O)Nc1ccc(I)cc12 | -0.999 | 2.24 (inactive) | -0.302 (inactive) | 0.26 (inactive) | 2.57 (inactive) | 1.17 (inactive) | -0.0783 (inactive) | -0.0986 (inactive) | -0.209 | -0.202 | 1.78 (inactive) | 0.817 | -1.65 | -0.599 (inactive) | -0.426 (inactive) | -0.588 (inactive)
5 | COC(=O)[C@@]1(Cc2ccccc2)[C@H]2c3cc(C(=O)N4CCCC4)n(Cc4cc(F)cc5c4OCOC5)c3C[C@H]2CN1C(=O)c1ccccc1 | -0.0185 | 0.978 (inactive) | -0.523 (inactive) | -0.354 (inactive) | 0.122 (inactive) | -0.0989 (inactive) | -0.599 (inactive) | -0.37 (inactive) | -0.312 | 0.392 | 0.766 (inactive) | 0.828 | -1.65 | -5.42 (inactive) | 0.189 (inactive) | 0.435 (inactive)
